From PubChem BioAssay
TEAD-YAP inh: TEAD-YAP interaction inhibition; HEK-TIYL cells, TEAD-Gal4/YAP UAS-luciferase luminescence; inhibition, % at 9.12 µM; 640,000 tested, 1.4% active; AID 1259422; in the data active means inhibition above about 32%;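 further: 0% = median of test compound wells and 100% = reference inhibitor wells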
GPR151 ag: activates the human receptor GPR151. Q8TDV0. PathHunter beta-arrestin GPR151 cells, luminescence. activation, % at 11.2 µM. 650,000 tested, 1% active; in the data active means activation above about 4.9%;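 further: 0% = median of compound wells and 100% = cells with positive control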
MITF inh: blocks human microphthalmia-associated transcription factor; O75030; AlphaScreen MITF homodimerization, bead proximity signal; inhibition, % at 2.6 µM; 650,000 tested, 0.91% active; in the data active means inhibition above about 50%;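 further: 0% = vehicle wells with protein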
Target sequence (O75030 whole entry, looked up): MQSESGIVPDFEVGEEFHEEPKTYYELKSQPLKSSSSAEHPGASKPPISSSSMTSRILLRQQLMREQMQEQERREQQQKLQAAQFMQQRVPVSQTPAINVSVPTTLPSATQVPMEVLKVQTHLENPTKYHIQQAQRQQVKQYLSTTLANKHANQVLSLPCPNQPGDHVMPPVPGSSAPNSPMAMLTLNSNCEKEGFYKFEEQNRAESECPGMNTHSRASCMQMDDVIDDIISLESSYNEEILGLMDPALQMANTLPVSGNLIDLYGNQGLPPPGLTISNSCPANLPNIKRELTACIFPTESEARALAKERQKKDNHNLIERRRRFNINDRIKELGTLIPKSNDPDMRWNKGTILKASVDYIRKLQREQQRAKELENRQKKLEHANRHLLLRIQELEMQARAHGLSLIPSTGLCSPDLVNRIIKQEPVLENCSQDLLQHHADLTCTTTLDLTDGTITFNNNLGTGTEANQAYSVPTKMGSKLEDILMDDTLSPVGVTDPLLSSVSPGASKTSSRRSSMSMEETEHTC
FBW7 activator: activators of human E3 ligase FBW7 | normalized activity (activation), % at 26.1 µM | AlphaScreen FBW7–phospho-cyclin E peptide binding, activator screen | 650,000 tested, 0.13% active | AID 1259310 | Q969H0; in the data active means normalized activity above about 1.9%;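 further: purified mutant Fbw7 with reduced substrate affinity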
GPR151 conf act: confirmation of human GPR151 activators | GPR151 PathHunter beta-arrestin cells, luminescence, 90 min; % of EA-reagent control over plate median | 6,700 tested, under 10 active | shares compounds with GPR151 ag | activation, % at 11.2 µM | AID 1508609;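 active means mean percent activation across replicates above the confirmation screen cutoff of 4.91%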
GPR119 ag: counter-screen for GPR151 activators: effect on human GPR119. GPR119 PathHunter beta-arrestin cells, luminescence, 90 min; 0 = compound-well median, 100 = enzyme-acceptor control. AID 1508611. 6,700 tested, 0.3% active. activation, % at 11.2 µM. shares compounds with GPR151 ag;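 active means mean percent activation in the counterscreen above 29.09%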;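 further: counterscreen on off-target GPR119 to flag nonselective hits from the GPR151 activator screen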
* hit, by the source's call; . = not tested or not shown. An excerpt weighted towards active compounds, which were near 3.5% of everything screened.

SMILES	TEAD-YAP inh	GPR151 ag	MITF inh	FBW7 activator	GPR151 conf act	GPR119 ag
COc1cc(C2C(C(=O)OC(C)(C)C)=C(C)NC3=C2C(=O)CC(C)(C)C3)ccc1O (centres undefined)	4	5.4*	1	0	0	-3
Cc1cc2c(n1Cc1ccccc1)C(=O)c1ccc(Br)cc1-2	0	1	9	0	.	.
Cc1cccc(-n2ncc3c(NCC4CCCO4)ncnc32)c1 (centres undefined)	-6	0	-5	0	.	.
O=C(NNC1CC(c2ccccc2)=NN1C(=O)c1ccccc1)c1ccccc1 (centres undefined)	3	6.5*	-3	0	0	3
CCn1c(=N)c(C(=O)NC2CCCC2)cc2c(=O)n3cccc(C)c3nc21	14	1	0	0	.	.
O=C(COc1ccc(Cl)cc1Cl)NCc1ccco1	-53	0	13	0	.	.
COc1ccccc1C(CC(=O)Nc1nccs1)c1ccc2c(c1)OCO2 (centres undefined)	-5	6.6*	0	0	0	13
O=C(Nc1ccc2c(c1)OCCO2)C(c1ccccc1)N1CCCC1 (centres undefined)	-3	-2	11	0	.	.
O=C(CN1CCCCC1)N/N=C/c1ccccc1O	13	5.8*	49	0	1	11
CC1=C(C#N)C(=O)NC(=O)/C1=C\c1ccc(-c2cccc(C(=O)OC(C)C)c2)o1	14	5.0*	5	0	-1	8
CCOC(=O)C1=C(C)N(C)C(SC)=NC1c1ccco1 (centres undefined)	-2	6.4*	9	0	1	5
COC(=O)c1c(C)oc2c1cc(NS(=O)(=O)c1cc(C)ccc1C)c1ccccc12	-8	5	-8	0	.	.
COc1ccc2c(c1)c(-c1csc(N)n1)c(C)n2C	1	-1	16	0	.	.
CCc1ccc(OCCCC(=O)NCc2ccco2)cc1	-7	6.6*	2	0	0	8
CCN(CC)c1nc(NCCCN2CCCC2=O)nc(NCc2nc3ccccc3[nH]2)n1	-1	6.9*	0	0	-1	1
CCOC(=O)C1(Cc2cccc(OC)c2)CCN(CCO)CC1	3	7.9*	15	0	0	6
CC1CC(C)CN(C(=O)c2ccc(N3CC4CC(C3)c3cccc(=O)n3C4)c(NC(=O)c3ccc(F)cc3)c2)C1 (centres undefined)	-6	6.3*	-8	0	0	5
Cc1ccc(NC(=O)CNC(=O)c2c[nH]c3ccccc23)cc1F	2	5.7*	2	0	0	-5
CCCNc1cc(Nc2ncccn2)nc(N)n1	-11	0	-4	0	.	.
CC(=O)Nc1ccc(S(=O)(=O)Nc2ccccc2C(C)C)cc1	4	5.9*	5	0	0	-14
Nc1ccc(-c2nnn(CC(=O)Nc3ccc(F)cc3)n2)cc1	3	2	-4	0	.	.
CCN(CC)C(=O)Cn1cnc2sc(C(=O)Nc3cc(C)ccc3OC)c(C)c2c1=O	-3	4.9*	-3	0	2	5
O=C(O)c1ccccc1Cn1ccnc1	-3	0	5	0	.	.
CCCOc1ccccc1C1NC(=S)NC(C)=C1C(=O)OCc1ccccc1 (centres undefined)	-11	-1	9	0	.	.
COc1ccc(C(=O)N/C(=C/c2cccc([N+](=O)[O-])c2)C(=O)Nc2cc(Cl)ccc2C)c(Cl)c1	-8	12*	-11	0	0	-6
SMILES	TEAD-YAP inh	GPR151 ag	MITF inh	FBW7 activator	GPR151 conf act	GPR119 ag
CCN(CC(=O)N1CCC(Cc2ccccc2)CC1)S(=O)(=O)c1ccc(Cl)cc1	10	1	-6	0	.	.
CC(=O)N(Cc1cccnc1)Cc1cc2ccccc2[nH]c1=O	-2	0	-15	0	.	.
CCN1CCN(C(=O)c2ccc(OC)c([N+](=O)[O-])c2)CC1	-5	7.4*	-11	0	-1	-6
CS(=O)(=O)c1cnc(N)nc1-c1cccc(F)c1	-3	-1	-2	0	.	.
Nc1nc(Nc2ccc(N3CCOCC3)cc2)cc(-c2csc3ccccc23)n1	-32	-1	15	0	.	.
c1cc(-c2ccc3cnc(Nc4ccc(-n5cnc(N6CCOCC6)n5)cc4)nc3c2)co1	-1	2	37	0	.	.
CCOC(=O)c1[nH]c(C)c(C(=O)Nc2ccc(Br)cc2F)c1C	-6	-1	-1	0	.	.
COC(=O)[C@@H]1CCCN1Cc1ccc2c(c1)CN(Cc1ccccc1)CCO2	-3	-1	-7	0	.	.
NNC(=O)CCN1CCN(Cc2ccc3c(c2)OCO3)CC1	-4	8.5*	-8	0	1	-8
O=C(Nc1ccc2c(c1)OCCO2)c1cc(=O)c(OCc2ccccc2)c[nH]1	4	8.1*	-1	0	0	-1
COC(=O)c1ccccc1NC(=O)CSc1nnc(-c2ccco2)o1	-14	8.3*	-6	0	1	10
O=C(O)c1c(O)cc(I)cc1I	2	0	-7	0	.	.
CCOc1ccccc1N(CC(=O)Nc1ccccc1OC)S(C)(=O)=O	-3	8.9*	0	0	0	-9
CC1Sc2cc(S(=O)(=O)CCC(=O)NC3CCCC(C)C3C)ccc2NC1=O (centres undefined)	15	5.1*	-2	0	1	8
CC(C)(C)c1ccc(C(=O)On2c(-c3ccccc3F)nc3ccccc3c2=O)cc1	0	5.9*	3	0	1	14
O=C(Nc1ccncc1)c1ccc(C(=O)Nc2ccncc2)cc1	5	0	1	0	.	.
COc1ccc(OC)c(NC(=O)CCNS(=O)(=O)c2ccc3c(c2)oc(=O)n3C)c1	-2	5.1*	2	0	1	4
O=C(Cc1ccccc1)Nc1nnc(SCC(=O)NC2CCCCC2)s1	5	0	9	0	.	.
O=C(NC(=S)Nc1ccc(Cl)cn1)c1ccccc1[N+](=O)[O-]	-12	-1	21	0	.	.
CCOc1ccccc1N1CCN(S(=O)(=O)c2ccccc2[N+](=O)[O-])CC1	0	5.7*	-4	0	-1	-5
O=C(COc1ccc(Cl)cc1Cl)Nc1cccc(NC(=O)c2ccco2)c1	-23	11*	8	0	0	2
